Source: PubChem (several laboratories)
EBV gp42 inh = inhibitors of Epstein-Barr virus glycoprotein 42; Q1HVG2; Fluorescence polarization binding assay, mP read-out; inhibition, % (tested at 21.74 µM); 0.42% of 220,000 active; AID 1085; in the data active means inhibition above about 50%
Target sequence (Q1HVG2 whole entry, looked up): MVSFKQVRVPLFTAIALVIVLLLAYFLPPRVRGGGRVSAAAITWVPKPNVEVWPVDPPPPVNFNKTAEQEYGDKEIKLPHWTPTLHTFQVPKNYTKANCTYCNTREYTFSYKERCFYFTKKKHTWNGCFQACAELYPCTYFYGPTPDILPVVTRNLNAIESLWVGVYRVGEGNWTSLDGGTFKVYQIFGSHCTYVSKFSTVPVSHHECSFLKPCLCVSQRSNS
Keap1 Nrf2 FP = Keap1-Nrf2 (human) interaction inhibition. Q14145. Keap1 Kelch-Nrf2 peptide fluorescence polarization, 1536-well. inhibition, % at 9.4 µM. 0.15% of 340,000 active. AID 504523; in the data active means inhibition above about 12%;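 further: human Keap1 Kelch domain with fluorescein labeled Nrf2 9mer peptide probe; 0% = neutral control wells and 100% = peptide positive control; higher means more block of Keap1 binding to Nrf2 peptide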
GLD-1 TGE inh = GLD-1-TGE RNA interaction inhibition (C. elegans). Q17339. purified GLD-1 + fluorescein TGE RNA, fluorescence polarization. inhibition, % at 5.96 µM. 0.44% of 320,000 active;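 active means percent inhibition above a per-plate cutoff, the plate mean of test compounds plus 3 SD, cut at about 30% in these data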;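 further: 0% = DMSO wells with GLD-1 and probe and 100% = wells lacking GLD-1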
E coli Lon inh = E. coli protease La inhibition. purified E. coli Lon protease, fluorescence polarization. inhibition, % at 7.94 µM. 0.42% of 360,000 active; in the data active means inhibition above about 13%, passing the limit was not always enough;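 further: 0% = enzyme with probe and DMSO and 100% = no enzyme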
LANA DNA inh = inhibitors of KSHV LANA C-terminal domain DNA binding. MBP-C-LANA/FAM-LBS DNA binding, fluorescence polarization. inhibition, % at 9 µM. 0.078% of 340,000 active. AID 504423;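 active means highest replicate inhibition at or above 60% at 9 µM, even if other replicates fall short; inactive means all replicates below 60% inhibition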;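 further: 0% = neutral control wells and 100% = 4 µM acridine orange control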
LANA-H2A inh = blocks KSHV LANA binding to histone H2A/H2B; 0.6% of 320,000 active; Q9QR71; inhibition, % (concentration not given with the values); cell-free LANA-H2A/H2B peptide, fluorescence polarization; in the data active means inhibition mostly above about 10%, no sharp cut-off; inactive means mostly below about 6.7%
Active calls of the source: *; i = inactive; / = no result given; + = active, no number. Hits are enriched below; roughly 1.5% of the tested compounds scored in any of these assays.

SMILES	EBV gp42 inh	Keap1 Nrf2 FP	GLD-1 TGE inh	E coli Lon inh	LANA DNA inh	LANA-H2A inh
COCCSc1nnc(NC(=O)C(C)(C)C)s1	-11	-3	5	-5	0	43*
COC(=O)Cc1cc(=O)oc2cc(OC)ccc12	1	0	1	1	0	67*
O=C(O)CCc1ccc(-c2ccc(F)cc2)n1CC1CCCO1 (stereo unspecified)	-13	-3	0	-2	2	37*
O=c1oc2cc(O)ccc2cc1-c1nc2c(s1)CCc1ccccc1-2	127*	-2	100*	/	16	1
Cc1cc(C)c(NC(=O)CNC(=O)c2ccc3c(=O)n4c(nc3c2)CCC4)c(C)c1	/	-6	-6	-8	-2	5
CCOC(=O)[C@]12CCCC=C1N(Cc1ccco1)C(=O)[C@H](CC(=O)NCc1cccc(C(F)(F)F)c1)C2	/	/	/	4	/	/
Cc1ccc(-c2nnc(Nc3ccc(OCC(N)=O)cc3)c3ccccc23)cc1S(N)(=O)=O	/	0	8	-2	-2	-6
COc1ccc(C(=O)Nc2ccccc2C(=O)N/N=C/c2ccncc2)cc1OC	-9	4	-1	5	-8	0
Cc1cc(C)c(S(N)(=O)=O)c(C)c1N(C)S(=O)(=O)c1ccc(Cl)cc1	/	5	-4	4	1	12*
CCOC(=O)C1(Cc2cccc(Cl)c2)CCCN(C(=O)c2ccoc2C)C1 (stereo unspecified)	/	-6	/	6	0	95*
CCO[C@H]1OC(C(=O)O)=C[C@@H](c2coc3ccccc3c2=O)[C@@H]1CCCO	/	-3	-4	5	0	1
CCN(CC)c1ccc2c(-c3ccc(S(=O)(=O)O)cc3S(=O)(=O)[O-])c3ccc(=[N+](CC)CC)cc-3oc2c1	/	82*	155*	+	121*	150*
O=c1[nH]c(C(Cl)Cl)nc2sc3c(c12)CCN(Cc1ccccc1)C3	56*	-3	23	-41	0	2
O=C(Cc1ccc(Cl)cc1)Nc1ccc(S(=O)(=O)Nc2ncccn2)cc1	/	-1	-6	4	0	1
Nc1ccc(C(=O)Nc2cccc3ncccc23)cc1	/	-7	3	2	-1	4
CCOc1ccc(N=C2NC(=O)S/C2=C\c2ccc(N(C)C)cc2)cc1	54*	2	43*	-39	4	4
Cc1ccc(S(=O)(=O)N2CCOC2CNC(=O)C(=O)NCCc2c[nH]c3ccccc23)cc1 (stereo unspecified)	-14	0	6	-4	1	42*
CCCCc1ccc(Nc2nc(N3CCOCC3)nc(N3CCOCC3)n2)cc1	/	0	12	4	0	21*
Cc1cc(/C=C2/C(=N)N3C(=NC2=O)SN=C3S(C)(=O)=O)c(C)n1-c1ccccc1F	0	-4	9	-9	1	7
O=C(c1cc(Br)ccc1Cl)N1CCCC1	-13	-4	13	3	-1	11*
Cc1ccc(NC(=O)CN(C)C(=O)Cc2ccc(Cl)c(Cl)c2)cc1	/	-5	8	10	-2	2
CC(=O)Nc1ccc2c(c1)C(N1CC3CCC(CC3)C1)c1ccccc1-2 (stereo unspecified)	/	-5	/	7	1	/
CCOC(=O)[C@]12CCC=C1N(Cc1ccccc1)C(=O)[C@H](CC(=O)N1CCOCC1)C2	/	/	/	3	/	/
COc1ccc(NS(=O)(=O)c2ccc(OC)c(N(C)S(=O)(=O)c3ccc(Cl)cc3)c2)cc1	-1	2	4	3	2	2
O=S(=O)(c1ccc2[nH]c3c(c2c1)CCCC3)N1CCCCC1	/	2	6	-5	1	18*
SMILES	EBV gp42 inh	Keap1 Nrf2 FP	GLD-1 TGE inh	E coli Lon inh	LANA DNA inh	LANA-H2A inh
N#C/C(=C/c1ccc(-c2ccccc2)o1)c1nc(-c2cccs2)cs1	99*	-4	8	-356	3	-1
O=C(O)CCn1c(=O)n(CCC(=O)O)c(=O)n(CCC(=O)O)c1=O	-14	-7	-1	13	1	4
Nc1ccc(N)c(C(=O)O)c1	108*	7	21	43*	110*	-0.2*
CCOC(=O)c1c(C)[nH]c(C(=O)OCC(=O)N2CCc3ccccc32)c1C	-29	-3	7	1	0	3
CCCCN(C1CCS(=O)(=O)C1)S(=O)(=O)c1cccs1 (stereo unspecified)	/	0	-7	-8	0	1
COCOc1ccc(-c2ncc(OC)nc2NC(=O)c2cc(C)oc2C)cc1	/	/	/	5	/	/
COC(=O)C1=C(CSc2nc3c(cc2C#N)CN(C)CC3)OC(N)=C(C#N)C1c1ccccc1F (stereo unspecified)	0	6	48*	0	6	6
CCCCC(=O)N(C)c1c(C)nc2ccc(C(=O)N3CCN(C(=O)c4ccco4)CC3)cn12	/	/	/	-7	/	/
CC(=O)OCCCNc1cc(Sc2nc3ccccc3s2)c2nonc2c1[N+](=O)[O-]	78*	1	0	-18	6	-17
C[C@]12CC[C@@H]3c4ccc(O)cc4C(=O)C[C@H]3[C@@H]1CC[C@@H]2O	-20	-1	8	-2	0	3.5*
COc1ccc(OC)c(/C=c2\sc3nc(-c4cccs4)nn3c2=O)c1	135*	11	-12	11	24	-2
C=CCn1c(C)c(/C=C/c2cc[n+](C)cc2)c2ccccc21	/	-171	74*	i	-50	-220
Cc1ccc(C)n1/N=C1/NC(=O)CS1	-1	0	17	-21	87*	-2
CC1CCCCN1C(=O)CSc1nc2ncccc2[nH]1 (stereo unspecified)	/	4	3	-5	-1	-1
Cc1ccc(Cl)cc1-c1cc(C(=O)Nc2ccc(F)cc2)[nH]n1	/	/	/	-4	/	/
O=C(/C=C/c1cccs1)NNC(=O)c1ccccc1	/	-4	-7	-14	-1	-11
COc1ccc(-c2csc3ncn(CC(=O)N4CCOCC4)c(=O)c23)cc1	-14	0	11	1	1	16*
CCCCCCCCCCCCCCCC[n+]1ccc(C(N)=O)cc1	-83	1	18	6	0	10
COc1ccc(OC)c(S(=O)(=O)NC(=O)C2(C)CCN2C(=O)C2(c3ccc(Cl)cc3)CC2)c1 (stereo unspecified)	/	/	/	-5	/	/
COc1ccc(OC)c(-c2c3cc(O)c(=O)cc-3oc3cc(O)c(O)cc23)c1	168*	+	76*	+	167*	/
COc1ccc(NC(=O)c2cc(OC)c(OC)c(OC)c2)cc1S(=O)(=O)N1CCCCC1	3	-3	-3	2	-1	2
CCC(=O)Nc1cc(C)c(NC(=O)CCc2ccccc2)cn1	24	-3	37*	-10	10	-1
COc1ccc2cnnc(SCC(=O)Nc3ccccc3)c2c1OC	-22	-3	11	-2	1	4
COc1ccc(NS(=O)(=O)c2cc(OC)ccc2OC)cc1	/	0	-2	-6	0	2
CCc1nn(CCCC(=O)NCc2ccccc2Br)c(=O)c2cc3occc3n12	/	-6	6	-30	0	-4
O=C(CCCN1C(=O)/C(=C/c2ccco2)SC1=S)Nc1cccc(C(=O)O)c1	-20	0	3	-2	60	16
